{"source": "PubChem BioAssay (NCATS)", "note": "Results filed as inconclusive are left out. A number with no mark means an inactive call. Calls come from the whole dose curve. % is set by controls: 0 for no effect and ±100 for the full control effect.", "data": [{"molecular_target": "Atrial natriuretic peptide receptor 2 (Homo sapiens) (UniProt P20594)", "sequence (P20594 whole entry, looked up)": "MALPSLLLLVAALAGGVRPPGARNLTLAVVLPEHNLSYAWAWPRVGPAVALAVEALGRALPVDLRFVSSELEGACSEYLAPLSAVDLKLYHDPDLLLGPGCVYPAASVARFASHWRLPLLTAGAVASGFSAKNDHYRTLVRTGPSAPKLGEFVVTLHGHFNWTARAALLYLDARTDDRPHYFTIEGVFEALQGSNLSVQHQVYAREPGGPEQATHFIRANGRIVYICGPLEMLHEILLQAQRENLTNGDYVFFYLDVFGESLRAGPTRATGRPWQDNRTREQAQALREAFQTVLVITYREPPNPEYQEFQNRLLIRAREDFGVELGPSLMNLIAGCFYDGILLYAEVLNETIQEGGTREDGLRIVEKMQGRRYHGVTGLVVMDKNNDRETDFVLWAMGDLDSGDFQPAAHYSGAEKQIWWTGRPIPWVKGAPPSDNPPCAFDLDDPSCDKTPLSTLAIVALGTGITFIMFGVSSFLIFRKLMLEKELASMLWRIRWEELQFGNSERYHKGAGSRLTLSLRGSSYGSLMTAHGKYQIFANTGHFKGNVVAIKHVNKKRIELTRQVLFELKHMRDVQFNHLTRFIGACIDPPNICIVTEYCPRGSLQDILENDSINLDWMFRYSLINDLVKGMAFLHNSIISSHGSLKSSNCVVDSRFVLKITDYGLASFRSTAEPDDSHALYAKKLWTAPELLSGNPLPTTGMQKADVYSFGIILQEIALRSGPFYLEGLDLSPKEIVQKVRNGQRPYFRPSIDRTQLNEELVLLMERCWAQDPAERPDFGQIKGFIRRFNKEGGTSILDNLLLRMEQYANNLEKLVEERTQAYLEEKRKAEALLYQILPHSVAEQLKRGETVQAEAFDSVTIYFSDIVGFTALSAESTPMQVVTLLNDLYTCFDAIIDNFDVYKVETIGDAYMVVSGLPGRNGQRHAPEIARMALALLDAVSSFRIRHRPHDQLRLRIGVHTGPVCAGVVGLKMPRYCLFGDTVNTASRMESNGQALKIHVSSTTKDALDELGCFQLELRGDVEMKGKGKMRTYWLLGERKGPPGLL", "assay": "Natriuretic polypeptide receptor (hNpr2) antagonism - Pilot subtype selectivity assay (AID 1347050)", "conditions": "NPR2-expressing cells, cGMP antagonist-mode read-out; series mostly up to 38.3 µM; activity change, negative = inhibition: at the top concentration", "in_short": "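HEK293 cells expressing hNpr2 and a GloSensor cGMP luciferase sensor, 1500/well, preloaded 2 h with 2% GloSensor reagent, compound 30 min, then 1 nM hNppC for 20 min. Antagonism from luminescence after versus baseline pre-read; LOPAC in 1:5 titrations.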", "units": {"activity change, negative = inhibition": "%"}, "values": [{"smiles": "CN1CCc2ccccc2Cc2[nH]c3ccccc3c2CC1", "activity change, negative = inhibition": -6.91}, {"smiles": "O=C(/C=C/c1ccc(O)c(O)c1)OCCc1ccccc1", "activity change, negative = inhibition": -29.2}, {"smiles": "CC(C)NC[C@@H](O)c1ccc(O)c(O)c1", "activity change, negative = inhibition": 7.72}, {"smiles": "CC(C)NC[C@H](O)COc1cccc2[nH]ccc12", "activity change, negative = inhibition": -1.07}, {"smiles": "Oc1cc2c(cc1O)CN(C(=S)NCCc1ccc(Cl)cc1)CCC2", "activity change, negative = inhibition": -17}, {"smiles": "Cn1cc(C2=C(c3ccc(Cl)cc3Cl)C(=O)NC2=O)c2ccccc21", "activity change, negative = inhibition": -5.66}, {"smiles": "Cc1cc(NC2CCCCC2)nc(-n2nc(C)cc2C)n1", "activity change, negative = inhibition": 15.4}, {"smiles": "O=C(O)CNC(=O)C(CS)Cc1ccccc1", "note": "(configuration not stated)", "activity change, negative = inhibition": 7.62}, {"smiles": "COc1cccc(C(=O)NCCN2CCN(c3ccc(Cl)cc3)CC2)c1", "activity change, negative = inhibition": -8.45}, {"smiles": "OC[C@H]1O[C@@H](n2cnc3c(NC4CCCCC4)ncnc32)[C@H](O)[C@@H]1O", "activity change, negative = inhibition": -2.91}, {"smiles": "NC(=O)C(=O)O", "activity change, negative = inhibition": 15.1}, {"smiles": "O=C(Nc1ccccc1)c1cc([N+](=O)[O-])ccc1Cl", "activity change, negative = inhibition": 0.684}, {"smiles": "NCCCCCCCCCCN", "activity change, negative = inhibition": 4.19}, {"smiles": "COc1cccc(OC)c1OCCNCC1COc2ccccc2O1", "note": "(configuration not stated)", "activity change, negative = inhibition": -15.3}, {"smiles": "COC1=C(OC)C(=O)c2ccccc2C1=O", "activity change, negative = inhibition": 9.23}, {"smiles": "OCC1O[C@H](O)C(Cl)C(O)C1O", "note": "(some centres not stated)", "activity change, negative = inhibition": 6.33}, {"smiles": "CCCN(CC1CC1)c1nc(C)nc(Nc2c(Cl)cc(Cl)cc2Cl)c1Cl", "activity change, negative = inhibition": -4.15}, {"smiles": "O=P(O)(O)C(Cl)(Cl)P(=O)(O)O", "activity change, negative = inhibition": 1.44}, {"smiles": "COc1cc(SC)ccc1C(=O)N1CCC(Cc2ccccc2)CC1", "activity change, negative = inhibition": 17}, {"smiles": "Clc1ccc(N2CCN(Cc3c[nH]c4ncccc34)CC2)cc1", "activity change, negative = inhibition": -11.4}, {"smiles": "Fc1ccc(C(OCCCc2cnc[nH]2)c2ccc(F)cc2)cc1", "activity change, negative = inhibition": -3.2}, {"smiles": "CC(C)(C=O)Cc1cc(C(C)(C)C)c(O)c(C(C)(C)C)c1", "activity change, negative = inhibition": -28.9}]}]}
